Screen size: about 5,500 compounds; about 2,000 (36%) were called active. Inconclusive results (about 18%) are left out. No stated cut-off is given here; in the data, active means normalized growth mostly below about 0.91 (no sharp cut-off); inconclusive means no clear call, values can overlap the other calls; inactive means mostly above about 0.92. This is one part of the list.
Experiment: chemical genetic growth profiling, strain panel (AID 1159580);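 further: tested at 20 µM; growth read once vehicle control cultures reached saturation at 30 °C; 1 = growth at the plate median or of vehicle wells; lower values mean less growth of the strain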
Details: growth OD
[1] = S. cerevisiae deletion strains, locus YDR150W, strain NUM1, active compounds read low
[2] = S. cerevisiae deletion strains, locus YGR078C, strain PAC10, active compounds read low
[3] = S. cerevisiae deletion strains, locus YJR075W, strain HOC1, active compounds read low
[4] = S. cerevisiae deletion strains, locus YMR263W, strain SAP30, active compounds read low
[5] = S. cerevisiae deletion strains, locus YPL055C, strain LGE1, active compounds read low
[6] = S. cerevisiae deletion strains, locus YDL101C, strain DUN1, active compounds read low
[7] = S. cerevisiae deletion strains, locus YHR030C, strain SLT2, active compounds read low

Measured: normalized growth

Nc1ncnc2c1nc(Br)n2C1OC2COP(=O)(O)O[C@@H]2C1O (stereo partly specified)
inactive: S. cerevisiae deletion strains, locus YAL040C, strain CLN3, active compounds read low 0.986 | [1] 0.999 | S. cerevisiae deletion strains, locus YER002W, strain NOP16, active compounds read low 0.996 | [2] 1.01 | [3] 1 | [4] 0.999 | S. cerevisiae deletion strains, locus YNL175C, strain NOP13, active compounds read low 0.986 | S. cerevisiae deletion strains, locus YNL197C, strain WHI3, active compounds read low 1.02 | S. cerevisiae deletion strains, locus YNL224C, strain SQS1, active compounds read low 0.999 | S. cerevisiae deletion strains, locus YOR083W, strain WHI5 (second series), active compounds read low 1.02 | [5] 1.01

Clc1ccc(N/N=C\c2sccc2Oc2ccccc2)cc1
active: S. cerevisiae deletion strains, locus YDL214C, strain PRR2, active compounds read low 0.335 | S. cerevisiae deletion strains, locus YDR477W, strain SNF1, active compounds read low 0.275 | S. cerevisiae deletion strains, locus YER123W, strain YCK3, active compounds read low 0.184 | S. cerevisiae deletion strains, locus YER133W, strain GLC7, active compounds read low 0.345 | S. cerevisiae deletion strains, locus YFR019W, strain FAB1, active compounds read low 0.313 | S. cerevisiae deletion strains, locus YGR040W, strain KSS1, active compounds read low 0.268 | S. cerevisiae deletion strains, locus YGR052W, strain FMP48, active compounds read low 0.21 | S. cerevisiae deletion strains, locus YGR092W, strain DBF2, active compounds read low 0.115 | [7] 0.125 | S. cerevisiae deletion strains, locus YHR079C, strain IRE1, active compounds read low 0.474 | S. cerevisiae deletion strains, locus YHR082C, strain KSP1, active compounds read low 0.361 | S. cerevisiae deletion strains, locus YHR205W, strain SCH9, active compounds read low 0.43 | S. cerevisiae deletion strains, locus YJL095W, strain BCK1, active compounds read low 0.125 | S. cerevisiae deletion strains, locus YJL157C, strain FAR1, active compounds read low 0.316 | S. cerevisiae deletion strains, locus YJR066W, strain TOR1 (second series), active compounds read low 0.423 | S. cerevisiae deletion strains, locus YJR066W, strain TOR1, active compounds read low 0.241 | S. cerevisiae deletion strains, locus YKL048C, strain ELM1, active compounds read low 0.468 | S. cerevisiae deletion strains, locus YKL067W, strain YNK1, active compounds read low 0.303 | S. cerevisiae deletion strains, locus YKL101W, strain HSL1, active compounds read low 0.353 | S. cerevisiae deletion strains, locus YKL203C, strain TOR2, active compounds read low 0.34 | S. cerevisiae deletion strains, locus YLR113W, strain HOG1, active compounds read low 0.275 | S. cerevisiae deletion strains, locus YLR133W, strain CKI1, active compounds read low 0.28 | S. cerevisiae deletion strains, locus YLR403W, strain SFP1, active compounds read low 0.242 | S. cerevisiae deletion strains, locus YML070W, strain DAK1, active compounds read low 0.293 | S. cerevisiae deletion strains, locus YMR205C, strain PFK2 (second series), active compounds read low 0.47 | S. cerevisiae deletion strains, locus YNL020C, strain ARK1, active compounds read low 0.382 | S. cerevisiae deletion strains, locus YNL183C, strain NPR1, active compounds read low 0.393 | S. cerevisiae deletion strains, locus YNL307C, strain MCK1 (second series), active compounds read low 0.147 | S. cerevisiae deletion strains, locus YOL136C, strain PFK27, active compounds read low 0.312 | S. cerevisiae deletion strains, locus YOR061W, strain CKA2, active compounds read low 0.19 | S. cerevisiae deletion strains, locus YOR119C, strain RIO1, active compounds read low 0.299 | S. cerevisiae deletion strains, locus YOR231W, strain MKK1, active compounds read low 0.477 | S. cerevisiae deletion strains, locus YPL031C, strain PHO85, active compounds read low 0.295 | S. cerevisiae deletion strains, locus YPL153C, strain RAD53, active compounds read low 0.279 | S. cerevisiae deletion strains, locus YPL204W, strain HRR25, active compounds read low 0.338 | S. cerevisiae deletion strains, locus YPL256C, strain CLN2, active compounds read low 0.275
inactive: S. cerevisiae deletion strains, locus YAR019C, strain CDC15, active compounds read low 0.971 | S. cerevisiae deletion strains, locus YBL105C, strain PKC1, active compounds read low 0.979 | S. cerevisiae deletion strains, locus YBR135W, strain CKS1, active compounds read low 0.966 | S. cerevisiae deletion strains, locus YBR136W, strain MEC1, active compounds read low 0.963 | S. cerevisiae deletion strains, locus YBR160W, strain CDC28, active compounds read low 0.965 | S. cerevisiae deletion strains, locus YDL017W, strain CDC7, active compounds read low 0.974 | S. cerevisiae deletion strains, locus YDL028C, strain MPS1, active compounds read low 0.968 | [6] 0.951 | S. cerevisiae deletion strains, locus YDL108W, strain KIN28, active compounds read low 0.969 | S. cerevisiae deletion strains, locus YDL132W, strain cdc53, active compounds read low 0.964 | S. cerevisiae deletion strains, locus YDR052C, strain DBF4, active compounds read low 0.95 | S. cerevisiae deletion strains, locus YDR054C, strain cdc34, active compounds read low 0.963 | S. cerevisiae deletion strains, locus YDR226W, strain ADK1, active compounds read low 0.96 | S. cerevisiae deletion strains, locus YFL009W, strain cdc4, active compounds read low 0.968 | S. cerevisiae deletion strains, locus YFL029C, strain CAK1, active compounds read low 0.959 | S. cerevisiae deletion strains, locus YFR003C, strain YPI1, active compounds read low 0.975 | S. cerevisiae deletion strains, locus YFR028C, strain CDC14, active compounds read low 0.965 | S. cerevisiae deletion strains, locus YIL147C, strain SLN1, active compounds read low 0.969 | S. cerevisiae deletion strains, locus YJL128C, strain PBS2, active compounds read low 0.864 | S. cerevisiae deletion strains, locus YJR016C, strain ILV3, active compounds read low 0.947 | S. cerevisiae deletion strains, locus YKL193C, strain SDS22, active compounds read low 0.968 | S. cerevisiae deletion strains, locus YMR001C, strain CDC5, active compounds read low 0.972 | S. cerevisiae deletion strains, locus YMR277W, strain FCP1, active compounds read low 0.977 | S. cerevisiae deletion strains, locus YNL006W, strain LST8, active compounds read low 0.968 | S. cerevisiae deletion strains, locus YNL161W, strain CBK1, active compounds read low 0.974 | S. cerevisiae deletion strains, locus YNL207W, strain RIO2, active compounds read low 0.969 | S. cerevisiae deletion strains, locus YNL222W, strain SSU72, active compounds read low 0.966 | S. cerevisiae deletion strains, locus YOL078W, strain AVO1, active compounds read low 0.97 | S. cerevisiae deletion strains, locus YOR329C, strain SCD5, active compounds read low 0.978 | S. cerevisiae deletion strains, locus YPL209C, strain IPL1, active compounds read low 0.977 | S. cerevisiae deletion strains, locus YPR025C, strain CCL1, active compounds read low 0.963 | S. cerevisiae deletion strains, locus YPR106W, strain ISR1, active compounds read low 0.967 | S. cerevisiae deletion strains, locus YPR111W, strain DBF20, active compounds read low 0.963 | S. cerevisiae deletion strains, strain NNK1, active compounds read low 0.979 | S. cerevisiae deletion strains, strain TSCII, active compounds read low 0.966

O/N=C\c1sccc1Oc1ccccc1
active: S. cerevisiae deletion strains, locus YEL061C, strain CIN8, active compounds read low 0.869 | S. cerevisiae deletion strains, locus YNL153C, strain GIM3, active compounds read low 0.905
inactive: S. cerevisiae deletion strains, locus YAL013W, strain DEP1, active compounds read low 0.964 | S. cerevisiae deletion strains, locus YBR229C, strain ROT2, active compounds read low 0.958 | S. cerevisiae deletion strains, locus YCL061C, strain MRC1, active compounds read low 0.942 | [6] 0.926 | [1] 0.953 | [2] 0.952 | [7] 0.729 | S. cerevisiae deletion strains, locus YHR087W, strain rtc3, active compounds read low 1.01 | S. cerevisiae deletion strains, locus YJL187C, strain SWE1, active compounds read low 1.01 | S. cerevisiae deletion strains, locus YJR043C, strain POL32, active compounds read low 1 | [3] 0.978 | S. cerevisiae deletion strains, locus YLR039C, strain RIC1, active compounds read low 0.954 | S. cerevisiae deletion strains, locus YLR058C, strain SHM2 (second series), active compounds read low 0.997 | S. cerevisiae deletion strains, locus YLR085C, strain ARP6, active compounds read low 0.911 | S. cerevisiae deletion strains, locus YLR262C, strain YPT6, active compounds read low 0.931 | S. cerevisiae deletion strains, locus YML094W, strain GIM5, active compounds read low 0.927 | S. cerevisiae deletion strains, locus YMR219W, strain ESC1, active compounds read low 0.977 | [4] 0.968 | S. cerevisiae deletion strains, locus YNL128W, strain TEP1, active compounds read low 0.98 | S. cerevisiae deletion strains, locus YNL298W, strain CLA4 (second series), active compounds read low 0.962 | S. cerevisiae deletion strains, locus YNL322C, strain KRE1, active compounds read low 0.988 | S. cerevisiae deletion strains, locus YNR030W, strain Alg12, active compounds read low 0.932 | S. cerevisiae deletion strains, locus YOL006C, strain TOP1, active compounds read low 0.795 | [5] 0.98 | S. cerevisiae deletion strains, locus YPL241C, strain CIN2, active compounds read low 0.917 | S. cerevisiae deletion strains, locus YPR135W, strain CTF4, active compounds read low 0.648 | S. cerevisiae strains, strain wild type, active compounds read low 0.953

Source: PubChem BioAssay AID1159580 (chemical genetic matrix, 2015)
